Data as given in PubChem BioAssay AID652054 (National Center for Advancing Translational Sciences (NCATS), 2013).
About 9,100 (2.5%) of roughly 360,000 compounds were called active. Roughly 4% stayed inconclusive and do not appear here. No stated cut-off is given here; in the data, active means max response below about -50%; inconclusive means no clear call, values can overlap the other calls; inactive means above that. What follows is part of a selection rich in actives, with near analogues and random picks from the rest.

These compounds were tested against D(3) dopamine receptor (Homo sapiens) (UniProt P35462) (assay: qHTS of D3 Dopamine Receptor Antagonist: qHTS). Settings: D3R cells, DiscoveRx beta-arrestin luminescence, antagonist mode; active compounds read low.
Sequence of D(3) dopamine receptor (Homo sapiens) (P35462 whole entry, looked up): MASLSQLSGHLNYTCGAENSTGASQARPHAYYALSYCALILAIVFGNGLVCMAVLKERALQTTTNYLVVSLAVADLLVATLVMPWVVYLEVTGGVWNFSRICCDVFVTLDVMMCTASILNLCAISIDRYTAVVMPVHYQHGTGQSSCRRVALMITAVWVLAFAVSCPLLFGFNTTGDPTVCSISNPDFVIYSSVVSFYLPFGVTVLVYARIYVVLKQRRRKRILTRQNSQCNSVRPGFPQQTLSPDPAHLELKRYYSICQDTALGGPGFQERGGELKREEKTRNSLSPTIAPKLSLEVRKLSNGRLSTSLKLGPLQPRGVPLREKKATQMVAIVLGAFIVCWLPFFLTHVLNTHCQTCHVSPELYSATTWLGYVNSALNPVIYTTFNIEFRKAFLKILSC
In short: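 Cells plated overnight at 1500 cells/well, then exposed to library compounds with dopamine controls for 90 minutes at 37 degrees C. DiscoveRx reagent added for 30–60 minutes at room temperature; luminescence read, quantitative HTS format.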
On the % scale 0 is the no-effect control and ±100 the full control effect.

Max response, negative = inhibition, inactive:
Cc1ccc(N(C(=O)c2ccc(S(=O)(=O)N(C)C)cc2)C2C=CS(=O)(=O)C2)cc1 (stereo unspecified) -16.5%
N#Cc1cccc(NC(=O)C2CCCN(C(=O)c3ccc(Cl)cc3)C2)c1 (stereo unspecified) 0.782%
CCCCCC(=O)N1C[C@H](O)[C@@H](n2cc(COC(=O)c3ccccc3)nn2)C[C@@H]1c1ccc(C)cc1 8.87%
C=CCn1c2c(c3ccccc31)CCC2 -10.5%
CCc1cccc(OC2OC(CO)C(O)C(O)C2NC(C)=O)c1 (stereo unspecified) -21.8%
Nc1ncnc2c1ncn2[C@@H]1O[C@H](C(=O)NS(=O)(=O)c2c(Cl)nc3sccn23)[C@@H](O)[C@H]1O 24.3%
Cc1ccc2[nH]cc(CCNC(=O)C3CCCCC3)c2c1 11.6%
CCCc1nc2ccccc2n1C(C)C(=O)NC(C)(C)C (stereo unspecified) -12.7%
COC(=O)C1(C(=O)OC)C[C@H](c2ccccc2)N(Cc2ccccc2OC)[C@@H]1c1ccccc1 -25.4%
Cc1ccc(C(O)c2ncc(-c3ccccc3F)[nH]2)cc1F (stereo unspecified) -0.345%
Cc1ccc(S(=O)(=O)NC(=O)N2CCCC(C)(C)C2)cc1 2.79%
OC(c1ccc(Cl)cc1)c1ncc(-c2ccc(Cl)cc2)[nH]1 (stereo unspecified) 21.5%
Cc1ccc(S(=O)(=O)N(C)C)cc1NC(=O)/C=C/c1cccs1 -18.2%
O=[N+]([O-])c1ccc(N2CCSCC2)cc1O -6.65%
CCOC(=O)C(NC(C)=O)C(=O)Nc1ccc(OC)cc1 (stereo unspecified) -11.9%
Cc1cccn2c(=O)c3cc(C(=O)NC4CCCCC4)sc3nc12 -12.3%
CCc1ccc(N(CC)c2ncnc3nc[nH]c23)cc1 -11.5%
Cc1cc(NC(=O)CCN2CCN(Cc3ccccc3)CC2)ccc1Br -20.3%
Cc1cccc(C(=O)OCC(=O)NC(C)C2CC3CCC2C3)c1O (stereo unspecified) -13.8%
Cc1ccc2c(c1)C1CN(C)CCC1N2C(=S)Nc1ccc(Cl)cc1Cl (stereo unspecified) -8.46%
O=C(O)c1ccccc1-c1cccc2nncn12 0%
C=CCc1cc(C)ccc1OCCCn1ccnc1 -3.51%
COC(=O)[C@@]12C[C@@H](CC(=O)N3CCC(c4ccccc4)CC3)C(=O)N(Cc3ccccc3)C1=CCC(C)(C)C2 15.3%
CS(=O)(=O)N1CCCCC1c1cc(C(=O)NCc2ccccc2)no1 (stereo unspecified) 13.9%
Nc1[nH]c(C(=O)c2ccccc2)c(-c2ccc(Br)cc2)c1C(=O)NC1CC1 6.89%
O=C(OCc1cn([C@H]2C[C@H](c3ccccc3)N(C(=O)c3cccs3)C[C@@H]2O)nn1)c1ccccc1 -25.2%
O=C1NC[C@H](Cc2ccc(O)cc2)N(C[C@@H]2CCCN2C[C@H](Cc2ccccc2)N2C[C@H](Cc3ccccc3)N(CC3CCCCC3)C(=O)C2=O)C1=O 8.41%
CCn1c(-c2ccncc2)n[nH]c1=S 0.921%
CCOCCC(=O)Nc1ccc2c(c1)c(=O)n(C)n2-c1ccc2ccccc2c1 -26.6%
CCOC(=O)c1ccn(S(=O)(=O)c2ccc(C)cc2)c1-c1ccccc1 -20.6%
OC(c1cc(Cl)cc(Cl)c1)c1ncc(-c2ccccc2C(F)(F)F)[nH]1 (stereo unspecified) 2.77%
CCc1ccc(OCC(O)CN2CCN(CCO)CC2)cc1 (stereo unspecified) 18.7%
CN(Cc1ccccc1)C(=O)CCC1CCN(C(=O)c2ccco2)CC1 13.8%
Cc1cc(OC(C)C(=O)NC2CC(C)(C)NC(C)(C)C2)c2c(C)cc(=O)oc2c1 (stereo unspecified) 7.98%
COc1cccc(C(NC(C)=O)c2nc(-c3cnc4ccccc4c3)cs2)c1 (stereo unspecified) 11.3%
COc1ccccc1N1CCN(/N=C\C(Br)=C\c2ccccc2)CC1 -13.9%
C[C@H]1Cn2cnc(C(=O)N[C@@H](Cc3c[nH]c4ccccc34)C(=O)OC(C)(C)C)c2C(=O)N1 5.11%
COc1ccc(S(=O)(=O)Nc2ccc3cn[nH]c3c2)cc1[N+](=O)[O-] -18.8%
CC(C)C1C(=O)N(Cc2cn(CCC3OCCO3)nn2)CCS(=O)(=O)N1Cc1ccc(-c2ccccc2C(F)(F)F)cc1 (stereo unspecified) -3.14%
COc1ccc(S(=O)(=O)N2CCC(C(=O)NCCC(=O)Nc3ccccc3OC)CC2)cc1 23.8%
CCOC(=O)N1CCN(C(=O)C[C@@H]2C[C@@]3(C(=O)OC)CCCCC=C3N(CCC3=CCCCC3)C2=O)CC1 18.8%
CC(C)(C(=O)N1CCC1(C)C(=O)NS(=O)(=O)c1ccc(Br)cc1)c1ccccc1 (stereo unspecified) 11.9%
COc1ccc(NC(=O)CN(C)C(=O)c2cc(C3CC3)nn2-c2ccccc2)cc1 -0.552%
Cc1cccc(S(=O)(=O)N(C)C[C@H]2OCc3cnnn3CCCC(=O)N([C@@H](C)CO)C[C@H]2C)c1 19.6%
COC(=O)[C@]12CCCCC=C1N(CCC1=CCCCC1)C(=O)[C@H](CC(=O)N1CCSCC1)C2 -7.56%
COCCCNC(=O)c1ccc(-c2c(C)noc2C)c2ccoc12 0%
CCCCCn1nnnc1-c1nc2cc3ccccc3cc2[nH]c1=O -8.12%

Max response, negative = inhibition, active:
CCN1CCN(CCCCOc2ccccc2F)CC1 -71.5%
CCCCC(=O)N(C)c1c(CC)nc2c(OCc3ccc(Cl)cc3Cl)cccn12 -63.9%
CC1CCC(NC(=O)CNC(=O)c2ccc3ccccc3c2)CC1 (stereo unspecified) -70%
COc1ccc(C(CNC(=O)COc2ccc([N+](=O)[O-])cc2)N2CCCCC2)cc1 (stereo unspecified) -74.5%
O=C(NCCCN1CCN(c2ccccc2F)CC1)C1CCC(=O)N1C1CCCCC1 (stereo unspecified) -78%
c1ccc2cc(OCCN3CCCC3)ccc2c1 -61.2%
COC(=O)C(NC(=O)c1ccc(OC)cc1)(Nc1ncc(S(=O)(=O)c2ccc([N+](=O)[O-])cc2)s1)C(F)(F)F (stereo unspecified) -81.6%
Cc1[nH]c2ccc(C(=O)N3CCN(C)CC3)cc2c1C -72.7%
CN1CCN(c2ccc([N+](=O)[O-])c(Sc3nc4ccccc4[nH]3)c2)CC1 -91.8%
